These results are taken from PubChem BioAssay (Tox21).

A number with no mark means an inactive call. Inconclusive results are not listed. Calls of active or inactive are those of the source. Unless noted, calls follow the shape of the dose curve; as a rule, active = well fitted curve in the direction sought with a large enough effect in the repeat runs; inconclusive = weak or mixed curves; inactive = no such curve, though single readings can be large; an effect the other way counts as inactive or inconclusive.

A short description of test [1]: qHTS assay to identify small molecule antagonists of the estrogen related receptor (ERR) signaling pathway from Tox21 library - cell viability counter screen (AID 1224834). Also: nearly all actives have a fitted effect of over 30% in size. Also: potency is read from the fitted curve at half-maximal effect. An outline of the steps:
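Fluorescence from CellTiter-Fluor gives the viability read-out, taken 30 min after reagent addition. Before that, ERR cells seeded 6 h earlier were incubated with compounds for 17.5 h at 37 C.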
Background: In qHTS, concentration-response curves come from the screen itself.

Test [2] addresses Luciferin 4-monooxygenase (Photinus pyralis) (UniProt P08659). The experiment in a line: qHTS assay to identify small molecule inhibitors of firefly luciferase (AID 1224835). Also: nearly all actives have a fitted effect of over 25% in size. Also: potency is read from the fitted curve at half-maximal effect. An outline of the steps:
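Quantitative HTS format; KM concentrations of both substrates. Purified P. pyralis FLuc activity quantified from luminescence images.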

Test [3] concerns the target Nuclear receptor subfamily 1 group I member 3 (Homo sapiens) (UniProt Q14994). The experiment in a line: qHTS assay to identify small molecule antagonists of the constitutive androstane receptor (CAR) signaling pathway (AID 1224838).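 Also: HepG2 cells stably expressing hCAR with CYP2B6 luciferase reporter stimulated by CITCO; nearly all actives have a fitted effect of over 40% in size.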 Also: potency is read from the fitted curve at half-maximal effect. In outline:
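HepG2-CYP2B6-hCAR cells; 4 h pre-incubation; cpd (15 conc) + CITCO 50 nM final; 24 h, 37 C/5% CO2; ONE-Glo, luminescence.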

Test [4] has the same target. The experiment in a line: qHTS assay to identify small molecule agonists of the constitutive androstane receptor (CAR) signaling pathway (AID 1224839). Also: nearly all actives have a fitted effect of over 15% in size. Also: potency is read from the fitted curve at half-maximal effect.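 As to activation: HepG2 cells stably carrying human CAR and a CYP2B6 luciferase reporter; % is scaled to controls: 0 for no effect and ±100 for the full control effect.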 In outline:
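Luminescent ONE-Glo read-out after 24 hr, 37 C exposure of double-stable HepG2-CYP2B6-hCAR reporter cells to a 15-point compound series, in the presence of 0.75 uM PK11195 (final).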

Test [5] in a line: qHTS assay to identify small molecule antagonists of the estrogen related receptor signaling pathway with the pleiotropic PPARgamma coactivator (PGC) from Tox21 10K library (AID 1224841; call rule not given here; also: actives are mostly falling curves and most rising ones were filed inactive; nearly all actives have a fitted effect of over 50% in size; also: potency is read from the fitted curve at half-maximal effect). In outline:
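PGC/ERR cell line, 2,000 cells/well; 6 h pre-incubation 37 C/5% CO2; compounds (DMSO) pinned in; 18 h, 37 C; One-Glo, 30 min RT; luminescence.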

Test [6] can be described thus: qHTS assay to identify small molecule agonists of the estrogen related receptor signaling pathway with the pleiotropic PPARgamma coactivator (PGC) from Tox21 10K library (AID 1224842). Also: % is scaled to controls: 0 for no effect and ±100 for the full control effect; nearly all actives have a fitted effect of over 15% in size. In outline: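 PGC/ERR reporter cells (NTP line) were seeded 2,000 per well, rested 6 h at 37 C/5% CO2, then pin-dosed with compounds in DMSO for 18 h at 37 C; luciferase read by One-Glo luminescence after 30 min at room temperature.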

For test [7], the target named is Thyrotropin receptor (Homo sapiens) (UniProt P16473). The test is described as follows: qHTS assay to identify small molecule agonists of the thyroid stimulating hormone receptor (TSHR) signaling pathway (AID 1224843; calls by dose curve; also: % is scaled to controls: 0 for no effect and ±100 for the full control effect; nearly all actives have a fitted effect of over 45% in size). An outline of the steps:
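TSHR-expressing HEK293 cells (800 per well) were exposed to compounds for 30 min at room temperature. cAMP was then detected by HTRF competition with cAMP-d2 and anti-cAMP cryptate, read after 1 h at room temperature. Fifteen concentrations, triplicate.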

Test [8] in a line: qHTS assay to identify small molecule agonists of the hypoxia (HIF-1) signaling pathway (AID 1224846; active = well fitted activation curve with a large enough effect in the signal ratio in the repeat runs, not every such curve was filed as active; the % refers to the signal ratio; also: % is scaled to controls: 0 for no effect and ±100 for the full control effect). An outline of the steps: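 Cell line: CellSensor HRE-bla ME-180; 2,000 cells/well; 0.5% dialyzed FBS; 5 h preincubation; DMSO compound pin transfer; 17 h, 37C, 5% CO2; CCF4-AM added; bla FRET signal scored for activation.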
A short description of test [9]: qHTS assay to identify small molecule agonists of H2AX - cell viability counter screen (AID 1224847; calls by dose curve; also: nearly all actives have a fitted effect of over 30% in size; also: potency is read from the fitted curve at half-maximal effect). In outline: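 Counter-screen for viability: CellTiter-Glo ATP luminescence read after 3 h compound treatment (15-point titration, 0.76% DMSO final) of CHO-K1 cells at 37C, with 30 min room-temperature reagent incubation.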
The nature of test [10]: qHTS assay to identify small molecule antagonists of the estrogen related receptor (ERR) signaling pathway from Tox21 library (AID 1224848). Also: potency is read from the fitted curve at half-maximal effect; nearly all actives have a fitted effect of over 50% in size. An outline of the steps: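 Cells: ERR line, 2,000/well; 6 h preincubation 37 C/5% CO2. Cpd in DMSO via pin tool; 18 h, 37 C. ONE-Glo, 30 min RT, luminescence.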
Test [11] is described as follows: qHTS assay to identify small molecule agonists of the estrogen related receptor (ERR) signaling pathway from Tox21 library (AID 1224849; calls by dose curve; also: % is scaled to controls: 0 for no effect and ±100 for the full control effect; nearly all actives have a fitted effect of over 15% in size). As to conditions: ERR reporter cell line, ONE-Glo luciferase, 18 h; at 92.4 µM (top of the series) unless noted. An outline of the steps: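 ERR cells, 6 h pre-incubation 37 C/5% CO2; cpd in DMSO pinned; 18 h 37 C; ONE-Glo added, 30 min RT; luminescence read. Agonist mode, qHTS.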

Test [12] is described as follows: qHTS RealTime-Glo MT Cell Viability Assay in HepG2 cells - 24 hour (AID 1224867). Also: nearly all actives have a fitted effect of over 50% in size. Also: potency is read from the fitted curve at half-maximal effect. An outline of the steps:
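Tox21 10K library screened in qHTS format on HepG2 cells carrying RealTime-Glo reagents. Compounds were added after a 5 h preincubation, and the luminescent signal from continuous culture was measured repeatedly during 40 h treatment.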

A short description of test [13]: qHTS RealTime-Glo MT Cell Viability Assay in HEK293 cells - 32 hour (AID 1224868). Also: nearly all actives have a fitted effect of over 50% in size. Also: potency is read from the fitted curve at half-maximal effect. In outline:
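Luminescence generated by NanoLuc from substrate produced by living HEK293 cells served as the viability signal. Each value reflects the reading at its stated time point during continuous 40 h compound exposure at 37 C.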

Test [14] can be described thus: A CellTox Green Cytotoxicity Assay to monitor cytotoxicity in HEK293 cells - 0 hour (AID 1224869). An outline of the steps: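 Nonlytic real-time cytotoxicity: HEK293 + CellTox Green reagent plated, 5 h preincubation, pintool compound addition (23 nL in DMSO), 37 C for 40 h, fluorescence measured at successive time points.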
Test [15] can be described thus: qHTS assay to identify small molecule agonists of the hypoxia (HIF-1) signaling pathway - cell viability counter screen (AID 1224844; calls by dose curve; also: nearly all actives have a fitted effect of over 50% in size; also: potency is read from the fitted curve at half-maximal effect). In outline:
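ME-180 HRE-bla cells, 2,000/well, 0.5% dialyzed FBS; 5 hr settle, 17 hr compound at 37C/5% CO2; CCF4-AM reporter read first, then CellTiter-Glo luminescence after 30 min RT.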

Test [16] can be described thus: qHTS assay to identify small molecule agonists of H2AX (AID 1224845; active = well fitted activation curve with a large enough effect in the signal ratio in the repeat runs, not every such curve was filed as active; the % refers to the signal ratio; also: % is scaled to controls: 0 for no effect and ±100 for the full control effect). An outline of the steps: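 Wild-type CHO-K1 cells plated overnight, then exposed 3 hr at 37C to compounds at 15 concentrations (0.76% DMSO). Lysed, then HTRF anti-pH2AX(S139)-cryptate/anti-H2AX-d2 detection after 24 hr at room temperature; emissions 665 and 620 nm.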
Test [17] in a line: qHTS assay to identify small molecule agonists of the constitutive androstane receptor (CAR) signaling pathway - cell viability counter screen (AID 1224836). Also: % is scaled to controls: 0 for no effect and ±100 for the full control effect; nearly all actives have a fitted effect of over 45% in size. An outline of the steps:
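Cell viability multiplexed with the CAR agonist screen: CellTiter-Fluor fluorescence after 23 hr at 37 C. HepG2-CYP2B6-hCAR cells got compounds at 15 concentrations with PK11195 at 0.75 uM final.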

Test [18] can be described thus: qHTS assay to identify small molecule antagonists of the constitutive androstane receptor (CAR) signaling pathway - cell viability counter screen (AID 1224837). Also: nearly all actives have a fitted effect of over 45% in size. Also: potency is read from the fitted curve at half-maximal effect. In outline:
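HepG2-CYP2B6-hCAR cells, 2500/well, 4 hr pre-incubation; compound titration, 15 conc.; CITCO 50 nM final; 23 hr, 37 C/5% CO2; CellTiter-Fluor, fluorescence intensity.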

A short description of test [19]: qHTS assay to identify small molecule antagonists of the estrogen related receptor signaling pathway with the pleiotropic PPARgamma coactivator (PGC) from Tox21 10K library - cell viability counter screen (AID 1224840; active = well fitted cell-killing curve with a large enough effect in the repeat runs, not every such curve was filed as active; also: % is scaled to controls: 0 for no effect and ±100 for the full control effect; nearly all actives have a fitted effect of over 40% in size). In outline:
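PGC/ERR cells, 2,000/well; 6 h pre-incubation 37 C/5% CO2; cpd in DMSO via pin tool; 17.5 h 37 C; CellTiter-Fluor, 30 min; fluorescence.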

Chain of Luciferin 4-monooxygenase (Photinus pyralis) (P08659 whole entry, looked up): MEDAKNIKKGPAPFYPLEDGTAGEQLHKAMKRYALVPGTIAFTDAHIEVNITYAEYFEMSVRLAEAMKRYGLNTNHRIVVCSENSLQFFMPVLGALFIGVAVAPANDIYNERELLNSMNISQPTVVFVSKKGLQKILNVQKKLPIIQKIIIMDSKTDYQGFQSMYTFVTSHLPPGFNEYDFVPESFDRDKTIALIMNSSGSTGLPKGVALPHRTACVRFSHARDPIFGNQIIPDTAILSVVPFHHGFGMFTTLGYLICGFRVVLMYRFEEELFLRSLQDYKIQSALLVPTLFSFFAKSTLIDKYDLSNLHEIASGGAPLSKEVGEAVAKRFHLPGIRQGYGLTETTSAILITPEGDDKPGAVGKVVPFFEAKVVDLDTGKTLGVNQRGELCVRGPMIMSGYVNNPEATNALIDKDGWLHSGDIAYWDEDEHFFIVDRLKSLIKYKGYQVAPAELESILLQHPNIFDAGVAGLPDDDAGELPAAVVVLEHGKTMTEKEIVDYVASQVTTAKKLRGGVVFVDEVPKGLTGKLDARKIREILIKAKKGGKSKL
Chain of Nuclear receptor subfamily 1 group I member 3 (Homo sapiens) (Q14994 whole entry, looked up): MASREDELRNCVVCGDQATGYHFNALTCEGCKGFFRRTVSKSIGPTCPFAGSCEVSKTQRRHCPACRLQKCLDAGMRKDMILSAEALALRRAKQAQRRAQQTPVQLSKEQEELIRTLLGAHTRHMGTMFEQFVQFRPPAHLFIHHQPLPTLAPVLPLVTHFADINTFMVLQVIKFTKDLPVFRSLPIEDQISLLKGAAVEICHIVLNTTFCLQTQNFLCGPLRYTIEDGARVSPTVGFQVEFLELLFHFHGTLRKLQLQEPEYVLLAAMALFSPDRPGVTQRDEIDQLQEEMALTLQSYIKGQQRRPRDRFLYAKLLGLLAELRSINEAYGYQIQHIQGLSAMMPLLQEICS
Chain of Thyrotropin receptor (Homo sapiens) (P16473 whole entry, looked up): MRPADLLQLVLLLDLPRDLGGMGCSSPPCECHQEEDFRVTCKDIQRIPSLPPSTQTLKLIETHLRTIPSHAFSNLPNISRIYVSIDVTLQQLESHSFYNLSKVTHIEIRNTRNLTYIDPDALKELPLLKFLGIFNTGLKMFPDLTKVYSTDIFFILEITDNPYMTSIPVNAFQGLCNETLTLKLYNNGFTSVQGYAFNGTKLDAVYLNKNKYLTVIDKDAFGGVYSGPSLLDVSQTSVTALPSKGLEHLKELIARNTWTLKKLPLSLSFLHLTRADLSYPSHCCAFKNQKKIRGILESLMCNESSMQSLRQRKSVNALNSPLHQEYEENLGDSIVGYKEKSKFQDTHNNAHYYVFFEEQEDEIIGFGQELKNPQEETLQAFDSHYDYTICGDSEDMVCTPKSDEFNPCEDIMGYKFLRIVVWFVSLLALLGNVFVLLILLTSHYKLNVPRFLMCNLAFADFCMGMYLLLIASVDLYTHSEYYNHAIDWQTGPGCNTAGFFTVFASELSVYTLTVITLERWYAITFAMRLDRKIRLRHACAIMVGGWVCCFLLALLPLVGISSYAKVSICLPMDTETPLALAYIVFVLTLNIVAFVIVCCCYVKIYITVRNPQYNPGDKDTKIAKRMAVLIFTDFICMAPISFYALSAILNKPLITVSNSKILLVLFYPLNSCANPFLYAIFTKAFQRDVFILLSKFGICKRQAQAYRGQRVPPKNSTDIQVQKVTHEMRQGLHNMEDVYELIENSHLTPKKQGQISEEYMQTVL

In the case of `CC(C)C(O)C(C)(C)CO` (stereo not drawn), the Potency in [1] is 0.631 µM (active); in [3], 8.91 µM (active); in [5], 1.78 µM (active); in test [10] it was 0.891 µM (active); in test [13] it was 0.801 µM (active). Further, the Potency result in test [2], in test [4], in test [6], in test [7], in [9] and in test [12] was “inactive” throughout. Besides, in [14], the Potency entry is “inactive”. In addition, in [8], the molecule was classed as inactive. The activity change, positive = activation in test [11] is -71.7%.

Regarding `O[C@@H](CNC[C@H](O)[C@H]1CCc2cc(F)ccc2O1)[C@@H]1CCc2cc(F)ccc2O1`, the Potency was 29.8 µM (active) in test [1]; 33.5 µM (active) in test [5]; 23.9 µM (active) in test [15]; 16.9 µM (active) in test [12]; 19 µM (active) in test [13]. The Potency entry in test [2], in test [4], in test [6], in test [7], in [16] and in test [14] was “inactive” throughout. Also, the molecule was called inactive in test [8]. For the same molecule, the activity change, positive = activation in test [11] is -67.5% [at 42.5 µM].

`COC(=O)Nc1nc2ccc(C(=O)C3CC3)cc2[nH]1`: in test [2], the Potency was 19.5 µM (active). The Potency result in test [17], in [18], in [19], in [7], in [16] and in test [9] was “inactive” each time. Further, the Potency result in test [12] and in [14] was “inactive” in each case. Besides, the molecule was called inactive in test [8].

As to `O=C(NC(Cc1cc(=O)[nH]c2ccccc12)C(=O)O)c1ccc(Cl)cc1` (stereo not drawn), the Potency result in test [2], in test [17], in test [18], in test [3], in test [4] and in test [19] was “inactive” in each case. For the same molecule, the Potency result in test [7], in test [15], in [16], in test [9], in test [12] and in test [13] was “inactive” each time. The molecule was classed as inactive in test [8].

Consider `Cc1cccc2sc(N)nc12`, for which the Potency result in [1], in test [18], in test [3], in test [19], in test [15] and in [16] was “inactive” in each case. Also, the Potency entry in test [9], in test [12], in test [13] and in [14] was “inactive” in each case. In test [8], the outcome was inactive.

With `BrC(Br)C(Br)Br`, the Potency entry in [1], in test [18], in [3], in test [4], in test [19] and in test [7] was “inactive” each time. Further, the Potency result in [15], in test [9], in test [12] and in [14] was “inactive” throughout. The molecule was classed as inactive in [8].

For `O=[N+]([O-])C1(Br)COCOC1`, the Potency was 25.2 µM (active) in [2]; 38.9 µM (active) in [15]; 113 µM (active) in [9]; 54.9 µM (active) in test [12]; 34.7 µM (active) in test [13]. Besides, the Potency entry in [18], in test [4], in [5], in [6] and in test [14] was “inactive” in each case. Moreover, the activity change, positive = activation in test [11] is -12.2%.

For `Nc1cccc2c(N)cccc12`, the Potency in test [2] is 39.9 µM (active); in [18] it was 24.3 µM (active); in test [4], 24.3 µM (active). Besides, the Potency entry in [3], in test [9] and in test [14] was “inactive” in each case. Also, in test [8], the call was inactive.

`COc1cc(NCc2ccc3nc(N)nc(N)c3c2C)cc(OC)c1OC`: the Potency entry in test [2], in [17], in [4], in test [19], in [6] and in test [12] was “inactive” throughout. The Potency entry in test [14] is “inactive”. Further, the Potency in test [3] is 0.0266 µM (active); in [5], 0.075 µM (active); in test [9] it was 0.22 µM (active); in [10], 0.0473 µM (active); in test [13], 0.0268 µM (active). Moreover, the result in test [8] was inactive. Moreover, in [11], the activity change, positive = activation was -56.3% [at 42.5 µM].

For the molecule `CN(C)CC/C=C1\c2ccccc2Sc2ccc(Cl)cc21`, the Potency entry in test [2], in test [4], in test [5], in test [7] and in test [14] was “inactive” each time. Besides, the results for the Potency in test [9], in [12] and in test [13] were 49.2 µM (active), 23.9 µM (active) and 23.9 µM (active), respectively. Also, the activity change, positive = activation in test [11] was -17.7% [at 42.5 µM].
